According to the supplement of paper PMC10849652:
The full data set covers some 8,800 targets. This sample favours those with a hit. About 0.5% of all pairs of compound and target were hits.

Key:
Assay in all cases: log2 fold change, soluble protein after heating vs DMSO (PISA); higher = thermal stabilisation; K562 lysate, 10 uM; active = over 0.2 and 3.5 SD of the protein, either way, in both replicates (recomputed)
erlotinib = compound: C#Cc1cccc(Nc2ncnc3cc(OCCOC)c(OCCOC)cc23)c1 [erlotinib]
Procedure, shortened: (§1)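 Thermal stability, expressed as log-two fold change relative to solvent controls, is given from duplicates. Crude K562 extract in PBS pH 7.4 with 1 mM MgCl2, at 1 mg/mL protein, was treated with 10 μM compound for 30 min and heated in aliquots for 3 min across 48°C-58°C. After pooling, adjustment to 0.5% NP-40 at 4°C and centrifugation at 21,000xg for 90 min, supernatant protein was measured by TMTpro 16plex LC-MS/MS with channel sums equalised.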

[1] = compound: C/C(=N\NC(=O)C1=CC(=CC=C1)S(=O)(=O)N2CCOCC2)/C3=C(C=CC(=C3)Cl)O
Procedure, shortened: as §1

[2] = compound: C1=CC(=CC=C1C2=NC3=C(N2)C=C(C=C3)C(=O)N)OC4=CC=C(C=C4)Cl
Procedure, shortened: as §1

[3] = compound: C1=CC2=C(C=CC(=C2)/C=C\3/C(=O)NC(=NCC4=CC=CS4)S3)N=C1
Procedure, shortened: as §1

[4] = compound: C1=CC2=NC=CN=C2C=C1/C=C/3\C(=O)NC(=O)S3
Procedure, shortened: as §1

[5] = compound: C1=CC=C(C=C1)C2=NC(=C(N2)C3=CC=NC=C3)C4=CC(=C(C=C4)Cl)O
Procedure, shortened: as §1

[6] = compound: C1=CC=C2C(=C1)C3=NNC4=CC=CC(=C43)C2=O
Procedure, shortened: as §1

[7] = compound: C1CCN(C1)C(=O)NC2=CC=CC(=C2)NC3=NC=C(C(=N3)NCCC4=CN=CN4)Br
Procedure, shortened: as §1

[8] = compound: C1CN(CCC1(CC2=CC=C(C=C2)Cl)N)C3=NC=NC4=C3C=CN4
Procedure, shortened: as §1

IRAK-1-4 Inhibitor I = compound: C1COCCN1CCN2C3=CC=CC=C3N=C2NC(=O)C4=CC(=CC=C4)[N+](=O)[O-] [IRAK-1-4 Inhibitor I]
Procedure, shortened: as §1

ibrutinib = compound: C=CC(=O)N1CCC[C@@H](n2nc(-c3ccc(Oc4ccccc4)cc3)c3c(N)ncnc32)C1 [ibrutinib]
Procedure, shortened: as §1

[9] = compound: CC(=O)c1cnc2ccc(-c3cc(Cl)c(O)c(Cl)c3)nc2c1N[C@H]1CC[C@H](CN(C)C)CC1
Procedure, shortened: as §1

ralimetinib = compound: CC(C)(C)Cn1c(N)nc2ccc(-c3[nH]c(C(C)(C)C)nc3-c3ccc(F)cc3)nc21 [ralimetinib]
Procedure, shortened: as §1

[10] = compound: CC(C)(O)CC(=O)NCCn1ccc2ncnc(Nc3ccc(Oc4cccc(C(F)(F)F)c4)c(Cl)c3)c21
Procedure, shortened: as §1

[11] = compound: CC(C)C1=C2N=C(C=C(N2N=C1)NCC3=CC=CC=C3)NCCCCCCN
Procedure, shortened: as §1

[12] = compound: CC1=C(C(CC(=O)N1)C2=CC=C(C=C2)C(F)(F)F)C(=O)NC3=C(C=C4C(=C3)C=NN4)F
Procedure, shortened: as §1

[13] = compound: CC1=C(C2=C(C=C1)C(=O)C3=CC=CC=C3N2CCCN)C
Procedure, shortened: as §1

[14] = compound: CC1=C(C=C(C=C1)NC(=O)C2=CC(=CC=C2)C(C)(C)C#N)NC3=CC4=C(C=C3)N=CN(C4=O)C
Procedure, shortened: as §1

[15] = compound: CC1=C(C=C(C=C1)NC(=O)C2=CC(=CC=C2)N(C)C)NC(=O)C3=CC=C(C=C3)O
Procedure, shortened: as §1

[16] = compound: CC1=CC=C(C=C1)SC2=C3C=C(SC3=CN=C2)C(=O)N
Procedure, shortened: as §1

Measured: log2 fold change

FAM83D (UniProt Q9H4H8)
UniProt Q9H4H8, sequence (Q9H4H8 whole entry, looked up): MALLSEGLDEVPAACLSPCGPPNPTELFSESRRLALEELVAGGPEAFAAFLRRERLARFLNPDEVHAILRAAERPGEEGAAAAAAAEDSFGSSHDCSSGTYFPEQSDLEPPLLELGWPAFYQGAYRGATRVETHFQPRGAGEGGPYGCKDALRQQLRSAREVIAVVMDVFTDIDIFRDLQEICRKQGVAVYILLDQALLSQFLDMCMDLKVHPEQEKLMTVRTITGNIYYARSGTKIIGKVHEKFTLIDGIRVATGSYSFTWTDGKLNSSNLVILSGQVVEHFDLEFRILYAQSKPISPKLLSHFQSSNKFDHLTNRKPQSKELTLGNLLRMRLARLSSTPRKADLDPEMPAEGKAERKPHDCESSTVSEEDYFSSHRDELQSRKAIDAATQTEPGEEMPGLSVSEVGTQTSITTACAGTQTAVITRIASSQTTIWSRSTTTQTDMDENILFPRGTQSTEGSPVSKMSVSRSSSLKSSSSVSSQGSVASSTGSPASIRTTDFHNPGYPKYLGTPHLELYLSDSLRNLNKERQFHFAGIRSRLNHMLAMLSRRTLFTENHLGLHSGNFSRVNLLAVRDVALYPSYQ
inactive: erlotinib 0.033 | [1] 0.013 | [2] -0.049 | [3] 0.006 | [4] 0 | [5] -0.009 | [6] -0.003 | [7] -0.005 | [8] -0.004 | IRAK-1-4 Inhibitor I 0.019 | ibrutinib 0.028 | [9] 0.031 | ralimetinib 0.041 | [10] -0.018 | [11] 0.013 | [12] 0.038 | [13] -0.098 | [14] -0.032 | [15] 0.031 | [16] 0.017

EIF2AK2 (UniProt P19525)
UniProt P19525, sequence (P19525 whole entry, looked up): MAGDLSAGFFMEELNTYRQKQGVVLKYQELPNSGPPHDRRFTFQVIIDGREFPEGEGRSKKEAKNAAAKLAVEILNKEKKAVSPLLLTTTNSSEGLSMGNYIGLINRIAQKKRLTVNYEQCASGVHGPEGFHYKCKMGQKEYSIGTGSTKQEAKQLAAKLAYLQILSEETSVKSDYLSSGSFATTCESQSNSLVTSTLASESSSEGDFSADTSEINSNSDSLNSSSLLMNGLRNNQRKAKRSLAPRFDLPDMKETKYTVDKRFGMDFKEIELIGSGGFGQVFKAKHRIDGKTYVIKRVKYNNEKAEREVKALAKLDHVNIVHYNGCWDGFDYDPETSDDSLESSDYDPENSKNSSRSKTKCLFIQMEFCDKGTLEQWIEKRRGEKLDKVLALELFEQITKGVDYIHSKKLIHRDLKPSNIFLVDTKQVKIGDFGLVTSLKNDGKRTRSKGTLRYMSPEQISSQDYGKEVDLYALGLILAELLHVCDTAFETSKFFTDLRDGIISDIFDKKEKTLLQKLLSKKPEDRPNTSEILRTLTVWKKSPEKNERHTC
inactive: erlotinib 0.02 | [1] 0.011 | [2] -0.055 | [3] -0.072 | [4] 0.003 | [5] 0.005 | [6] -0.039 | [7] -0.013 | [8] 0.016 | IRAK-1-4 Inhibitor I -0.011 | ibrutinib 0.014 | [9] 0.015 | ralimetinib -0.025 | [10] 0.035 | [11] -0.009 | [12] 0.015 | [13] -0.008 | [14] -0.015 | [15] -0.019 | [16] -0.03

FCHO1 (UniProt O14526)
inactive: erlotinib 0.062 | [1] 0.034 | [2] 0.045 | [3] -0.055 | [4] 0.024 | [5] 0.065 | [6] -0.064 | [7] -0.044 | [8] -0.022 | IRAK-1-4 Inhibitor I -0.021 | ibrutinib -0.053 | [9] 0.022 | ralimetinib 0.018 | [10] 0.014 | [11] 0.013 | [12] 0.031 | [13] 0.018 | [14] 0.002 | [15] 0.004 | [16] 0.041

ENO1, A0A2R8YEM5
inactive: erlotinib -0.019 | [1] 0.004 | [2] 0.011 | [3] -0.017 | [4] 0.031 | [5] 0.016 | [6] 0.009 | [7] 0 | [8] 0.032 | IRAK-1-4 Inhibitor I -0.031 | ibrutinib -0.013 | [9] 0.008 | ralimetinib -0.012 | [10] -0.016 | [11] -0.024 | [12] -0.032 | [13] 0.001 | [14] 0.012 | [15] -0.044 | [16] 0.014

GIGYF2 (UniProt Q6Y7W6)
inactive: erlotinib -0.011 | [1] -0.033 | [2] -0.024 | [3] -0.016 | [4] 0.018 | [5] 0.005 | [6] -0.005 | [7] 0.006 | [8] -0.005 | IRAK-1-4 Inhibitor I 0.002 | ibrutinib -0.01 | [9] 0.004 | ralimetinib 0.014 | [10] -0.016 | [11] 0.029 | [12] -0.015 | [13] 0.01 | [14] 0.007 | [15] -0.006 | [16] 0.023

FANCD2 isoform 1 (UniProt Q9BXW9)
UniProt Q9BXW9, sequence (Q9BXW9 whole entry, looked up): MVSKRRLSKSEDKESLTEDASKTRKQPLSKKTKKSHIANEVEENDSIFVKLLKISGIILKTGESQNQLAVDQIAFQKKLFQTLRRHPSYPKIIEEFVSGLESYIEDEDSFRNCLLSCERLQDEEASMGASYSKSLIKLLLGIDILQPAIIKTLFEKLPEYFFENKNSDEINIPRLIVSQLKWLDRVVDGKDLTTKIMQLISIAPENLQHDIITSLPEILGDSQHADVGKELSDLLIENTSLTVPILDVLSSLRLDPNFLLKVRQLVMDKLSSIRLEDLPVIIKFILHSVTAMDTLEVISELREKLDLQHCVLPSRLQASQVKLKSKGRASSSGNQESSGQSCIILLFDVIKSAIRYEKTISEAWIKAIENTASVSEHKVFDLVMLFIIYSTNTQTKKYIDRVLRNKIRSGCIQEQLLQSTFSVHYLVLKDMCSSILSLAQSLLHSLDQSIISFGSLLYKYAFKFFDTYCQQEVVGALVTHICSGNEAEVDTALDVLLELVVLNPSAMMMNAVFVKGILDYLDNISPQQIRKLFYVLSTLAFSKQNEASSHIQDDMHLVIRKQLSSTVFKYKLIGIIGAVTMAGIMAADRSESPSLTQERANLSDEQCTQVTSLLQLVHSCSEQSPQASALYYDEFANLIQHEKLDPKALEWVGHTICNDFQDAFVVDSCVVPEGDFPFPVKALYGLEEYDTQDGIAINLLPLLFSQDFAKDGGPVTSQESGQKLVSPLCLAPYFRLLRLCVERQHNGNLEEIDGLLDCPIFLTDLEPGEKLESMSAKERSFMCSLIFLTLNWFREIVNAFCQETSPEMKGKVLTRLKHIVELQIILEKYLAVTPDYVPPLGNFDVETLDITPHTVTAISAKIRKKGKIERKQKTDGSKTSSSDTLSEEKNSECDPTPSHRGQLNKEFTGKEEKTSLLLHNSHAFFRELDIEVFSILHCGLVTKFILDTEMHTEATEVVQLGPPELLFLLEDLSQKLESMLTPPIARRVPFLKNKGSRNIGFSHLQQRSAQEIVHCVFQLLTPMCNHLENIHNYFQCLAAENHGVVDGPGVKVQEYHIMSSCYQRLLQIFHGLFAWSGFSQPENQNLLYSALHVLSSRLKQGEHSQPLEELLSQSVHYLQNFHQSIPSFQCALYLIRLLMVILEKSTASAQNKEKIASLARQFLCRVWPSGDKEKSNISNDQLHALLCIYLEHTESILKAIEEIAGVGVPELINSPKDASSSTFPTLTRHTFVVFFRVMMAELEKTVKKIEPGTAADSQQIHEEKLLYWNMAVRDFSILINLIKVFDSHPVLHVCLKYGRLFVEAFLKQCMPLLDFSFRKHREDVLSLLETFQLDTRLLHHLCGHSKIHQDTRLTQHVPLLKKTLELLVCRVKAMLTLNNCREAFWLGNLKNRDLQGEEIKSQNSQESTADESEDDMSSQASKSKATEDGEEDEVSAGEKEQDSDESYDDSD
inactive: erlotinib 0.059 | [1] 0.002 | [2] 0.019 | [3] -0.049 | [4] 0.01 | [5] 0.006 | [6] -0.092 | [7] -0.062 | [8] 0.095 | IRAK-1-4 Inhibitor I 0.036 | ibrutinib 0.01 | [9] -0.009 | ralimetinib 0 | [10] -0.066 | [11] 0.048 | [12] -0.02 | [13] -0.068 | [14] 0.071 | [15] 0.011 | [16] -0.008

FBXO45 (UniProt P0C2W1)
UniProt P0C2W1, sequence (P0C2W1 whole entry, looked up): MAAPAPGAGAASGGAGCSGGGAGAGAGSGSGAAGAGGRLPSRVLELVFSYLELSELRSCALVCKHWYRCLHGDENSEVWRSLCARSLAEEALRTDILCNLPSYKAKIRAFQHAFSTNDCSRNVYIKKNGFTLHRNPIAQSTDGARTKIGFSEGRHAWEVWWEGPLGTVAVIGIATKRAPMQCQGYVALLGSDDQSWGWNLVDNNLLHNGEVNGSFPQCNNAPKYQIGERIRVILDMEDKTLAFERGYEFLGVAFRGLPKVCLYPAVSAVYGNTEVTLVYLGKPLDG
inactive: erlotinib 0.077 | [1] 0.016 | [2] -0.033 | [3] 0.092 | [4] -0.099 | [5] -0.126 | [6] -0.069 | [7] 0.018 | [8] 0.01 | IRAK-1-4 Inhibitor I -0.043 | ibrutinib 0.207 | [9] 0.075 | ralimetinib 0.173 | [10] 0.045 | [11] 0.043 | [12] 0.015 | [14] 0.064 | [15] 0.018 | [16] 0.081

FASTKD5 (UniProt Q7L8L6)
UniProt Q7L8L6, sequence (Q7L8L6 whole entry, looked up): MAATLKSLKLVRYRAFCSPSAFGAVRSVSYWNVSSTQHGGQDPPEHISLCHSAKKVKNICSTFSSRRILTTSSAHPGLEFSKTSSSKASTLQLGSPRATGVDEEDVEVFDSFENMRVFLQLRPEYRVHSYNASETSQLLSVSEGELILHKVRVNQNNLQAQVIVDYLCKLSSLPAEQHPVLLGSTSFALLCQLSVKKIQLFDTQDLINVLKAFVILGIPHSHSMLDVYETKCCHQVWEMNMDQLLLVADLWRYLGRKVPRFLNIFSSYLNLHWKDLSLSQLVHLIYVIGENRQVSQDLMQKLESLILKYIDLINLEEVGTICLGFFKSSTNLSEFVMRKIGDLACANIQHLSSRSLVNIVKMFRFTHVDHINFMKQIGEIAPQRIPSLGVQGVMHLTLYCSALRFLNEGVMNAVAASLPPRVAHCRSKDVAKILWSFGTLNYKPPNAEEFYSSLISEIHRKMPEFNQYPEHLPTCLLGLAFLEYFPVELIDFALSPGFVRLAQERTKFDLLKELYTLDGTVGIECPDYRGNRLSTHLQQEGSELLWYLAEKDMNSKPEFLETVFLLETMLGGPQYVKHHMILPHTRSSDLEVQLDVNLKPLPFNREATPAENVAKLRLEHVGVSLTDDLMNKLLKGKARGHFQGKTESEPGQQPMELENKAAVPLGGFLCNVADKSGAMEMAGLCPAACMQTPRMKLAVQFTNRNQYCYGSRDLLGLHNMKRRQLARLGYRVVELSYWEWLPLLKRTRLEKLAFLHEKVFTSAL
inactive: erlotinib 0.061 | [1] 0.019 | [2] -0.054 | [3] 0.023 | [4] 0.013 | [5] -0.014 | [6] -0.066 | [7] -0.047 | [8] 0.013 | IRAK-1-4 Inhibitor I -0.019 | ibrutinib -0.134 | [9] 0.056 | ralimetinib 0.073 | [10] 0.007 | [11] -0.027 | [12] 0.032 | [13] 0.006 | [14] 0.021 | [15] 0.008 | [16] -0.053

DSTN (UniProt P60981)
UniProt P60981, sequence (P60981 whole entry, looked up): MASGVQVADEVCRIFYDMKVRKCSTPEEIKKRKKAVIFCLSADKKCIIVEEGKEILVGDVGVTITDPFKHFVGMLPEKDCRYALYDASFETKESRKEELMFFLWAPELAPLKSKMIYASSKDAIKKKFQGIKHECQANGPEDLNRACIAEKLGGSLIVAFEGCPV
inactive: erlotinib -0.038 | [1] -0.027 | [2] -0.007 | [3] 0.014 | [4] 0.013 | [5] 0 | [6] 0.005 | [7] -0.021 | [8] -0.012 | IRAK-1-4 Inhibitor I -0.007 | ibrutinib -0.011 | [9] -0.013 | ralimetinib -0.004 | [10] 0.038 | [11] -0.006 | [12] -0.001 | [13] 0.045 | [14] -0.005 | [15] -0.012 | [16] -0.003

DSN1 (UniProt Q9H410)
UniProt Q9H410, sequence (Q9H410 whole entry, looked up): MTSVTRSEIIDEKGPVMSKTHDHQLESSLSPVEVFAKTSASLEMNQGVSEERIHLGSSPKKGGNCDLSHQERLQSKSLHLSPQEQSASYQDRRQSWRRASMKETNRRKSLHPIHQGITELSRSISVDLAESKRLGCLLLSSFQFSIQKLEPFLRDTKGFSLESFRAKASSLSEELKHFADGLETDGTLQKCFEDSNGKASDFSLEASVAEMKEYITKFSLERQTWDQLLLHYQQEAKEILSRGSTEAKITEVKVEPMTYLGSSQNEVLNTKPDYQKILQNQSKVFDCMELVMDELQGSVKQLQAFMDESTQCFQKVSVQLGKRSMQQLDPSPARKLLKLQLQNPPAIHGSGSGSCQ
inactive: erlotinib -0.021 | [1] 0.03 | [2] 0.037 | [3] 0.014 | [4] 0.01 | [5] -0.025 | [6] 0.032 | [7] -0.034 | [8] -0.024 | IRAK-1-4 Inhibitor I 0.002 | ibrutinib -0.004 | [9] -0.023 | ralimetinib 0.011 | [10] 0.001 | [11] -0.015 | [12] 0.024 | [13] -0.018 | [14] 0.017 | [15] 0.025 | [16] -0.011

FAM114A2 (UniProt Q9NRY5)
inactive: erlotinib -0.039 | [1] -0.068 | [2] 0.141 | [3] -0.028 | [4] -0.1 | [5] -0.052 | [6] 0.02 | [7] -0.045 | [8] -0.104 | IRAK-1-4 Inhibitor I -0.002 | ibrutinib -0.016 | [9] -0.061 | ralimetinib -0.036 | [10] -0.11 | [11] 0.057 | [12] 0.171 | [13] 0.06 | [14] -0.069 | [15] 0.005 | [16] 0.012

EXOC5 (UniProt O00471)
UniProt O00471, sequence (O00471 whole entry, looked up): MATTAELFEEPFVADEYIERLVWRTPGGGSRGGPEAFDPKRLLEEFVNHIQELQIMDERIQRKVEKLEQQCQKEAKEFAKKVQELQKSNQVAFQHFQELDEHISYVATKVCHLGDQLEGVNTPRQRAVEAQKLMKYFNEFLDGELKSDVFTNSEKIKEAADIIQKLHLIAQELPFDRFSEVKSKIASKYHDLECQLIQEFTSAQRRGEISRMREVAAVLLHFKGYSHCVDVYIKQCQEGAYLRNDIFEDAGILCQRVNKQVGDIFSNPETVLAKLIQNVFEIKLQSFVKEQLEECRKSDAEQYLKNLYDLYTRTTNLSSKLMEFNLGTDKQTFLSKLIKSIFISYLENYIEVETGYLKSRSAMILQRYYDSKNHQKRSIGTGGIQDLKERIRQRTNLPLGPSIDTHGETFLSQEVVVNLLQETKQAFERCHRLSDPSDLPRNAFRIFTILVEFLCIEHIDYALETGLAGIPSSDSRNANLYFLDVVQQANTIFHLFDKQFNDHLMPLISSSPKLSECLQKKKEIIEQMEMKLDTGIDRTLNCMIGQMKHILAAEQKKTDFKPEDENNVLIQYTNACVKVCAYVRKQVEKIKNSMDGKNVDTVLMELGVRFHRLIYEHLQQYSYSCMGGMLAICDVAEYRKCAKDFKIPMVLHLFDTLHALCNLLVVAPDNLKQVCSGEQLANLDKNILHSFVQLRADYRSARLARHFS
inactive: erlotinib 0.022 | [1] -0.021 | [2] -0.041 | [3] 0.033 | [4] -0.006 | [5] -0.013 | [6] -0.016 | [7] 0.005 | [8] 0.006 | IRAK-1-4 Inhibitor I -0.011 | ibrutinib -0.015 | [9] 0.012 | ralimetinib 0.04 | [10] -0.003 | [11] -0.016 | [12] 0.008 | [13] 0.003 | [14] -0.024 | [15] 0.041 | [16] -0.013
